# Experimental data: paper PMC4336329 (PLoS ONE, 2015)
# The whole screen tested about 310,000 compounds, of which about 14,000 (4.5%) showed an effect of 50% or more. Effects have a minus sign here. Only a selection was taken, and strong results are over-represented in it overall.
# Biological target: human ether-à-go-go-related gene (hERG) potassium channel (human, UniProt Q12809)
# Test: primary screen, population patch clamp on CHO cells stably expressing hERG; higher = less effect of the substance
# 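Further: peak tail current of the secondary pulse compared with the same well before compound.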
# human ether-à-go-go-related gene (hERG) potassium channel, sequence (Q12809 whole entry, looked up): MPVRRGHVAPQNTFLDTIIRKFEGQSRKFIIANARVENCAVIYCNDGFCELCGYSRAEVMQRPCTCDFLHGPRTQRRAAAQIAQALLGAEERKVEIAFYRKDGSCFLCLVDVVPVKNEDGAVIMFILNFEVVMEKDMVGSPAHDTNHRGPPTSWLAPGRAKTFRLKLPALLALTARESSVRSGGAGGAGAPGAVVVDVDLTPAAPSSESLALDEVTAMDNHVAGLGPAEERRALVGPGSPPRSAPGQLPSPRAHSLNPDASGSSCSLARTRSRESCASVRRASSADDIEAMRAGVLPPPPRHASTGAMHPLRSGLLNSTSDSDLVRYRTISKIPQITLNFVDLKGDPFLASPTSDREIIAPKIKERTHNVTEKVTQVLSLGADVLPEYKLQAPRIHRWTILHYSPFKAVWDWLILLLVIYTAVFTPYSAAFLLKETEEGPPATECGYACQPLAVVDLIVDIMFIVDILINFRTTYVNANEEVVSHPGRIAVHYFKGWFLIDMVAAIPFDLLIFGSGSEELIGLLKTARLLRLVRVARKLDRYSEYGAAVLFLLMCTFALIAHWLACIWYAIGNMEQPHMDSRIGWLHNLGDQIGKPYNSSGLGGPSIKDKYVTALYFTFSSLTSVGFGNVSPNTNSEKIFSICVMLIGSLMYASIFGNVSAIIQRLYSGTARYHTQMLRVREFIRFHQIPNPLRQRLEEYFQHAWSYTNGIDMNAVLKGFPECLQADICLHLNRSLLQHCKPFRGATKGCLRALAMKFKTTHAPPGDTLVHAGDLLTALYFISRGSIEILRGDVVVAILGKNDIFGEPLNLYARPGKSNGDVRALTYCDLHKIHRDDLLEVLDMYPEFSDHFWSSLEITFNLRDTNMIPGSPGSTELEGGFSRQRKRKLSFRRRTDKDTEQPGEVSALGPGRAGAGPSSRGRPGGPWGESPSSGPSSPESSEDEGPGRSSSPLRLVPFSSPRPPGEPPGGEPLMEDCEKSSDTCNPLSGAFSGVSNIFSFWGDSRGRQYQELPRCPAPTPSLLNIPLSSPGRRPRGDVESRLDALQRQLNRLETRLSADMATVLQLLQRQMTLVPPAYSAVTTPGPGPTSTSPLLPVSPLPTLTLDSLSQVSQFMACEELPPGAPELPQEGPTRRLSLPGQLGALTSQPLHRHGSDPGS
row,SMILES,"hERG current change (%, negative = inhibition) at 10uM [%]"
1,Cl.Oc1ccccc1Nc1nc(NCc2ccccc2)c2ccccc2n1,-1.42
2,O=C(NC1(Cc2ccccc2)CCN(CCc2cccs2)C1=O)c1ccccc1 (stereo not shown),-1.81
3,COCCN(C(=S)Nc1cc(C)cc(C)c1)C(C)c1cccnc1 (stereo not shown),-58.4
4,Cc1ccc(-c2nc(CS(=O)CC(=O)NCCN(CC(C)C)CC(C)C)c(C)o2)cc1 (stereo not shown),-19.4
5,COc1ccc(C2NC(=O)NC(C)=C2C(=O)OCC2CCCCC2)cc1OC (stereo not shown),-2.11
6,Cn1ccnc1SCCNC(=O)C1CCC(=O)N(Cc2ccc(Cl)cc2)C1 (stereo not shown),-3.3
7,S=C(NCCCc1ccccc1)Nc1ccc(Br)cc1,17.9
8,Cn1c(C(=O)N2CCCC(C(=O)c3ccc(C(F)(F)F)cc3)C2)cc(=O)n(C)c1=O (stereo not shown),-71.7
9,COc1ccc(N2CCN(C(=O)c3cc4c(C)nc5ccccc5c4o3)CC2)cc1,-47
10,O=C(c1ccc(OC2CCN(CCc3ccccc3)CC2)cc1)N1CCCC1,-30
11,COC(=O)[C@H](CC(C)C)NC(=O)Nc1ccccc1F,16.6
12,CCc1cc2c(N3CCCCC3)ncnc2s1.Cl,-7.21
13,COc1ccc(N(CC(=O)Nc2cc(Cl)ccc2OC)C2=NC3CS(=O)(=O)CC3S2)cc1 (stereo not shown),-7.35
14,O=C(CCNC(=O)c1ccco1)Nc1ccccc1,15
15,CN(C)CCCNc1ncnc2c1cnn2-c1ccccc1,-22.8
16,COCC(=O)N(C)CC1CCCN(CCc2ccccc2OC)C1 (stereo not shown),7.26
17,CCCCNC(=O)c1cn(C)c2ccc(S(=O)(=O)N3CCCC3)cc2c1=O,12.6
18,Clc1ccccc1CN1CCN(c2cccc3[nH]ccc23)CC1,3.09
19,COc1ccc(C2=NOC(Cn3nc(C(=O)NCc4ccco4)cc3-c3ccccc3)C2)cc1 (stereo not shown),-68.2
20,COc1ccc(Br)c(C(=O)NNC(=O)c2ccc(NS(=O)(=O)c3cccs3)cc2)c1,12.6
21,CCC[N+]1(CC#CC(O)(c2ccccc2)C2CCCCC2)CCCCC1.[Br-] (stereo not shown),12.1

row,SMILES,"hERG current change (%, negative = inhibition) at 10uM [%]"
1,CC1(C)CC(=O)CC2(C1)NCC(c1ccccc1)c1c2[nH]c2ccccc12.Cl (stereo not shown),-85.8
2,Cc1ccc(Cn2nc(C)c(NC(=O)CCCn3nc(C)c([N+](=O)[O-])c3C)c2C)cc1,-10.9
3,CCOc1ccc(N/C(N)=N/c2nc(CSc3nnc(C)s3)cc(=O)[nH]2)cc1,12.5
4,CC(C)(C)c1ccc(CN(Cc2ccccc2)C(c2ccccn2)c2nnnn2C(C)(C)C)cc1 (stereo not shown),2.44
5,CN(Cc1ccccc1)CC(O)COc1ccc(CNCCc2cccnc2)cc1 (stereo not shown),-11.5
6,COc1ccc(C(=O)C2CCCN(C(=O)Cn3ccc(C)n3)C2)cc1OC (stereo not shown),19.1
7,Cc1ccc(C2CC2C(=O)NNC(=S)Nc2cccc(Cl)c2)cc1 (stereo not shown),-4.44
8,COc1ccc(N2C(=O)C3C4C=CC(CC4)C3C2=O)c([N+](=O)[O-])c1 (stereo not shown),-5.27
9,C=CCOC(=O)C1=C[C@H](c2cn(C(C)=O)c3ccccc23)C[C@H](OCCCCO)O1,-38.7
10,CCOC(=O)C1(CC2CC2)CCN(S(=O)(=O)/C=C/c2ccccc2)CC1,-18.4
11,NC(=O)c1cc2cc(Br)ccc2oc1=NCc1ccccc1,10.4
12,CC1CN(C(=O)c2cccc(S(=O)(=O)N3CCN(c4ccc(F)cc4)CC3)c2)CC(C)O1 (stereo not shown),-45.4
13,CCC(C)NC(=O)[C@H]1N2C(=O)c3ccccc3C2SC1(C)C (stereo partly shown),12.8
14,CN1CCN(S(=O)(=O)c2cccc(C(=O)N(C)C(c3ccccc3)c3ccccc3)c2)CC1,-4.72
15,CCCCCCn1c(C(C)NC(=O)c2ccco2)nc2ccccc21 (stereo not shown),-59.9
16,O=C(Nc1ccc(S(=O)(=O)Nc2ncccn2)cc1)c1cncc(Br)c1,10.6
17,Clc1ccc(Nc2nc(NCCN3CCOCC3)nc(N3CCOCC3)n2)cc1,-56
18,COC(=O)c1cc(Br)ccc1OC(=O)c1cccnc1,7.06
19,COc1ccc(N(C2CSC2)S(=O)(=O)c2ccccc2)cc1,8.52
20,CC(Cc1ccccc1)NC(=O)c1cc([N+](=O)[O-])ccc1Cl (stereo not shown),-4.69
21,CC/C(O)=C1\C(=O)CC(c2ccccc2)CC1=NCCC(=O)O (stereo not shown),15.6

row,SMILES,"hERG current change (%, negative = inhibition) at 10uM [%]"
1,Fc1cccc(-c2oncc2-c2nnnn2-c2ccc(Cl)cc2)c1,-13.9
2,O=C(CSc1nc2ccc([N+](=O)[O-])cc2[nH]1)c1ccc(Cl)cc1,12.1
3,Cc1cc(C)cc(N(CC(=O)N2CCC(C)CC2)S(=O)(=O)c2ccccc2)c1,-70.3
4,COc1ccc(C[C@H]2CN3C(=NC[C@@H]3Cc3ccc(O)cc3)N2C[C@H](C)NC(=O)c2ccc(C)c(Br)c2)cc1,-77.9
5,Cc1nc2ccn(Cc3ccccc3)c(=O)c2cc1C(=O)N1CCN(c2ccccc2)CC1,-74
6,COc1ccc(Br)cc1CNCCc1ccc2c(c1)OCO2,-60.7
7,CC1CN(C(C)C)C(C)CC1OC(=O)c1ccccc1 (stereo not shown),15.7
8,CC(=O)c1cccc(OCC(O)CNCCOc2ccc(C)cc2)c1 (stereo not shown),-36.5
9,CCN(CC)S(=O)(=O)c1ccc(NC(=O)c2cc(C(=O)OC)cc([N+](=O)[O-])c2)cc1,10.3
10,Cc1cc(C)n(-c2cc(N3CCN(S(=O)(=O)c4ccc(Br)cc4)CC3)ccc2[N+](=O)[O-])n1,-21.3
11,CCOC(=O)c1c(S(=O)(=O)NCCc2ccco2)c(C)n(C)c1C,-1.25
12,COc1cc(NC(=O)CCN2CCN(c3ccccc3F)CC2)cc(OC)c1,-56.6
13,COc1ccc(C(=O)Nc2ccnn2C2CCN(C(C)CSC)CC2)cc1 (stereo not shown),1.28
14,Cc1ccc(NC(=O)c2ccc(Cl)c(N3C(=O)C=CC3=O)c2)cc1,-0.826
15,COc1cccc(C(=O)N2CCC(N3CC(C)OC(C)C3)CC2)c1.O=C(O)C(=O)O (stereo not shown),14.4
16,CCOCCCNC(=O)C1CCN(c2cc(C)nc3c(-c4ccc(OC)c(OC)c4)c(C)nn23)CC1,-7.5
17,O=C(CN1CCN(Cc2ccccc2)CC1)Nc1ccccc1,-26.9
18,COc1cc(/C=N/NC(=O)c2ccoc2C)ccc1O,-3.54
19,Cc1oc2ccc(Br)cc2c(=O)c1-c1nn[nH]n1,3.71
20,CN(CCNC(=O)c1ccc(CS(=O)(=O)c2ccc(Br)cc2)o1)CCc1ccccc1,-77.5
21,Brc1cccc(Cn2c(-c3cncs3)nc3ccccc32)c1,-10.5

row,SMILES,"hERG current change (%, negative = inhibition) at 10uM [%]"
1,CC(=O)Nc1ccc(-c2cc(C(=O)O)c3ccccc3n2)cc1,17.2
2,CCOCCCNC(=O)c1cc(-c2cccnc2)nc2ccc(S(=O)(=O)N3CCC(C)CC3)cc12,12.9
3,O=C(CC1SC(N2CCCC2)=NC1=O)Nc1ccc(C(=O)N2CCCC(C(F)(F)F)C2)cc1 (stereo not shown),18.8
4,CC(C)(C)c1ccc(C(=O)Nc2ccc(Oc3cccnc3)nc2)cc1,-61.2
5,Cn1ccc(-c2ccccc2)c(C#N)c1=O,3.34
6,CC1CCN(C(=O)CSc2nc3c(c(=O)n(C)c(=O)n3C)n2C)CC1,10.5
7,Cc1noc(C)c1C(=O)OC(C)C(=O)N1CCc2ccccc21 (stereo not shown),4.27
8,CCOc1cc(-c2nc3cc(C)ccn3c2NCC2CCCO2)ccc1O (stereo not shown),-72.2
9,CC(=O)Nc1ccc(OCC(O)CNC2CCCC2)cc1.Cl (stereo not shown),6.24
10,CC(=O)Nc1cccc(OCc2cnc(Cl)s2)c1,11.4
11,CCCOc1ccc(N2C(=O)CC(NCCNc3ccc(S(=O)(=O)CC)cc3)C2=O)cc1 (stereo not shown),-59.9
12,O=c1c2ccccc2nc2c3ccccc3c(NCc3ccco3)nn12,-17.8
13,O=C1c2ccccc2C(=O)N1CCCCN(C(=O)c1ccco1)c1ccc(Cl)cc1,-55.7
14,CCOc1ccc(C(=O)N2CCN(C(=O)c3ccco3)CC2)cc1OCC,-5.57
15,COc1ccc(NC(=S)N(CCN(C)C)Cc2cccs2)cc1,-33.9
16,CC(=O)N1c2ccccc2NC2=C(C(=O)CCC2)C1c1cccnc1 (stereo not shown),4.51
17,O=c1c2c(-c3ccccc3)csc2nc2n1CCC2,14.5
18,CCOc1ccc2c(CC)cc(=O)oc2c1OCC,-18.9
19,O=C(/C=C/c1ccccc1)NC1CC2CCC1C2 (stereo not shown),5.72
